Source: PubChem BioAssay AID845 (Columbia University Molecular Screening Center, 2007)
Among all 94,000 compounds or so, about 390 (0.41%) were called active. Only a selection was taken, and actives are over-represented in it overall. Values without a mark were called inactive.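 How the source made its calls: active means cell count reduction more than 3 SD above the screen-wide mean (cut at about 70% in these data); inactive means the rest.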

experiment: cytotoxicity in IL-1B stimulated HUVEC, primary screen, cytotoxicity control for IL-1B NFkB translocation project, imaging, Hoechst nuclear count, IL-1B stimulus (AID 845); details: HUVEC cell count loss, at 2 µM, hits give high values;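 further: normalized per plate to untreated control cells as the no-loss baseline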

Q: Which cell count reduction does the source give for O=C(NC(=O)c1ccccc1)NC(=O)c1ccccc1 here?
A: 15.2%

Q: For CCCCC(=O)N/N=C(\C)CC(=O)Nc1cc(Cl)ccc1OC, which cell count reduction is on record?
A: 26.4%

Q: For CCC1(C)Cc2c(sc3nnn(CC(=O)Nc4ccc(Cl)cc4)c(=O)c23)CO1 (stereo unspecified), which cell count reduction is on record?
A: -70.1%

Q: For Cc1ccc(N(NC(=O)C(C)(C)O)C(=O)c2ccccc2)cc1C, which cell count reduction is on record?
A: 6.7%

Q: With O=C(CSc1nc2ncccc2[nH]1)Nc1ccc2c(c1)OCCO2 as the molecule, how does the cell count reduction read?
A: 89.4% (active)

Q: With O=C(CSc1nc(C2CC2)nc2ccccc12)Nc1ccc2c(c1)OCCO2 as the molecule, how does the cell count reduction read?
A: -22.6%

Q: For O=C(CSc1nnnn1C1CCCC1)Nc1ccc2c(c1)OCCO2, which cell count reduction is on record?
A: -2.1%

Q: For COc1ccc(C2=Nc3cc(C)ccc3OC2)cc1, which cell count reduction is on record?
A: -0.6%

Q: For CC1(C)CC(=O)C=C(NCCN2CCNCC2)C1, which cell count reduction is on record?
A: 1.4%

Q: For CC1(C)CC(=O)C=C(NCCCNC2CCCCC2)C1, which cell count reduction is on record?
A: -6.9%

Q: Which cell count reduction does the source give for CC1(C)CC(=O)C=C(NCCCN2CCCC2=O)C1 here?
A: 80.6% (active)

Q: Which cell count reduction does the source give for CCN1CCCC1Cn1cnc2c([nH]c3cc(OC)ccc32)c1=O (stereo unspecified) here?
A: -4.3%

Q: Which cell count reduction does the source give for O=C(OCC#CCSc1nnc(-c2ccncc2)o1)c1sc2ccccc2c1Cl here?
A: -23.8%

Q: With O=C(O)COc1ccc(-c2nccc(-c3cccs3)n2)cc1 as the molecule, how does the cell count reduction read?
A: -10.6%

Q: With CC(C)(CNC(=O)c1cc(=O)[nH]c2ccccc12)N1CCOCC1 as the molecule, how does the cell count reduction read?
A: -104%

Q: Which cell count reduction does the source give for C=C(C)CSc1nnc(-c2ccc(C)cc2)n1N here?
A: 3.8%

Q: Which cell count reduction does the source give for COc1ccc(NC(=O)Cn2c(=O)n(Cc3ccco3)c(=O)c3ccccc32)cc1 here?
A: 6.6%

Q: With O=C(CSc1nnc(Cn2cnc3ccccc32)o1)c1ccccc1 as the molecule, how does the cell count reduction read?
A: 92.1% (active)

Q: With CC(=O)Nc1ccc(C(=O)CSc2nnc(Cc3ccccc3)o2)cc1 as the molecule, how does the cell count reduction read?
A: -22.8%

Q: With O=C(CSc1nnc(-c2c[nH]c3ccccc23)o1)c1ccccc1 as the molecule, how does the cell count reduction read?
A: -13.9%

Q: With ONC(=Nc1ccc(Cl)cc1)c1ccccc1Cl as the molecule, how does the cell count reduction read?
A: 6.7%

Q: With CCOC(=O)c1sc(NC(=O)CSc2nc(C)cc(C(F)(F)F)n2)c(C#N)c1C as the molecule, how does the cell count reduction read?
A: 10.7%

Q: Which cell count reduction does the source give for CCc1ccccc1NC(=O)CN(C)S(=O)(=O)c1ccc2c(c1)c(=O)n(C)c(=O)n2C here?
A: 11.6%

Q: With Clc1cccc(N=C2NN=C(c3ccc4c(c3)OCCO4)CS2)c1 as the molecule, how does the cell count reduction read?
A: 12.3%

Q: Which cell count reduction does the source give for Cc1c(Br)cc(C(=O)N2CCCCCC2)c(C)c1C here?
A: -25.3%

Q: With COc1ccc(C(=O)N2CCc3cc(OC)c(OC)cc3C2c2cccc([N+](=O)[O-])c2)cc1 (stereo unspecified) as the molecule, how does the cell count reduction read?
A: 5.9%

Q: For c1cncc(-c2nnc3n2C2(CCCCC2)Cc2ccccc2-3)c1, which cell count reduction is on record?
A: -33.1%

Q: Which cell count reduction does the source give for c1ccc(C2CCC(N3CCC(N4CCCCC4)CC3)CC2)cc1 (stereo unspecified) here?
A: 11.9%

Q: With CSc1nnc2c(n1)OC(c1ccsc1)N(C(C)=O)c1ccccc1-2 (stereo unspecified) as the molecule, how does the cell count reduction read?
A: -22.1%

Q: Which cell count reduction does the source give for CCN(CC)CCNC(=O)C1c2ccccc2C(=O)N(C)C1c1cn(C)c2ccccc12 (stereo unspecified) here?
A: 0.9%

Q: With CSc1nnc2c(n1)OC(c1cn(C)c3ccccc13)N(C(C)=O)c1ccccc1-2 (stereo unspecified) as the molecule, how does the cell count reduction read?
A: 90.8% (active)

Q: For N#CCCn1cnc2ccccc21, which cell count reduction is on record?
A: 84.1% (active)

Q: Which cell count reduction does the source give for N#CCCn1ncc2ccccc21 here?
A: -33.3%

Q: With COCCOCCn1cnc2ccccc21 as the molecule, how does the cell count reduction read?
A: 11%

Q: With Cc1ccsc1/C=C1\SC(N2CCOCC2)=NC1=O as the molecule, how does the cell count reduction read?
A: 17%

Q: For COc1ccc(CN2CCCCC2C)cc1OC (stereo unspecified), which cell count reduction is on record?
A: -72.7%

Q: With CC(=O)Nc1ccc(N2C(=O)C3C4CC(=O)C(c5ccccc54)C3C2=O)cc1 (stereo unspecified) as the molecule, how does the cell count reduction read?
A: -15.5%

Q: Which cell count reduction does the source give for COc1cccc(/C=N\Nc2nncc(-c3ccccc3)n2)c1 here?
A: 13.5%

Q: For COc1cc(/C=N/O)cc(Br)c1OCc1cccc(Cl)c1, which cell count reduction is on record?
A: -29.3%

Q: Which cell count reduction does the source give for CCc1ccc(CNC(=O)CCc2nc(-c3cccs3)no2)cc1 here?
A: 5.9%

Q: Which cell count reduction does the source give for Cc1cc(OC(=O)c2c(Cl)cccc2Cl)nc(C)n1 here?
A: 31.7%

Q: For Cc1[nH]n(-c2cccc(Cl)c2)c(=O)c1-c1ccc(Cl)cc1, which cell count reduction is on record?
A: -1.3%

Q: For CN(C(=O)CSc1nc(C2CC2)nc2ccccc12)c1nc(-c2ccccc2)cs1, which cell count reduction is on record?
A: 0.9%

Q: Which cell count reduction does the source give for COc1ccc(-c2cc(C(=O)NCc3ccco3)no2)cc1OC here?
A: 3%

Q: For COc1ccc(/C=N\NC(=O)c2sc(N)nc2C)cc1OC, which cell count reduction is on record?
A: -1.3%

Q: With Cc1nc2c(-c3ccccc3)c(C)[nH]n2c(=O)c1Cl as the molecule, how does the cell count reduction read?
A: 86.7% (active)

Q: For CCn1nnnc1SCC(=O)c1ccc(C)cc1C, which cell count reduction is on record?
A: -33.9%

Q: Which cell count reduction does the source give for Cc1ccc(OCC(=O)N2CCN(C(=O)c3cccnc3)CC2)cc1 here?
A: -38.8%

Q: For COc1cccc(-c2nnc(SCCOc3ccc4c(C)cc(=O)oc4c3)o2)c1, which cell count reduction is on record?
A: 10.8%

Q: With CCn1c(=O)c(=O)n(CC)c2cc(S(=O)(=O)N3CCc4ccccc43)ccc21 as the molecule, how does the cell count reduction read?
A: 14.3%

Q: With O=C(c1ccc(CN2CCOCC2)cc1)N1CCN(c2ccccc2F)CC1 as the molecule, how does the cell count reduction read?
A: 2.7%

Q: With CCCOC(=O)C1=C(C)NC2=C(C(=O)C(C(=O)OC)C(C)C2)C1c1ccc(N(C)C)cc1 (stereo unspecified) as the molecule, how does the cell count reduction read?
A: -20.9%

Q: With CCOC(=O)C1(S(=O)(=O)c2ccc(Cl)cc2)CCN(Cc2ccccc2)CC1 as the molecule, how does the cell count reduction read?
A: -78.7%

Q: Which cell count reduction does the source give for Cc1nnc(SCC(=O)NC2CCCC2)s1 here?
A: 22.6%

Q: Which cell count reduction does the source give for O=C1c2ccccc2C(=O)c2c1cccc2N1CCN(CCO)CC1 here?
A: -12.4%

Q: With CCOC(=O)COc1cc(OCC(=O)OCC)c2c(=O)cc(-c3ccccc3)oc2c1 as the molecule, how does the cell count reduction read?
A: 7.8%

Q: With Cc1ccc(-n2cc3ccc([N+](=O)[O-])cc3n2)cc1 as the molecule, how does the cell count reduction read?
A: -52.5%

Q: Which cell count reduction does the source give for N=c1oc2ccccc2cc1C(=O)N/N=C/c1ccccc1 here?
A: 23.4%

Q: For O=C(NC(C(=O)NCCN1CCOCC1)C12CC3CC(CC(C3)C1)C2)C1CCCCC1 (stereo unspecified), which cell count reduction is on record?
A: 0%

Q: Which cell count reduction does the source give for COc1cccc(NC(=O)c2nn(C34CC5CC(CC(C5)C3)C4)cc2[N+](=O)[O-])c1 here?
A: -1.4%

Q: For Cc1ccc(O/C=C2\OC(=O)c3ccccc32)cc1, which cell count reduction is on record?
A: -34.7%

Q: With CCCC(=O)C1CCN(Cc2ccccc2)CC1 as the molecule, how does the cell count reduction read?
A: -26.8%

Q: With COc1ccc(Oc2coc3cc(OC(=O)c4cncc(Br)c4)ccc3c2=O)cc1 as the molecule, how does the cell count reduction read?
A: 17.2%

Q: For CC(C)CNS(=O)(=O)c1ccc(OCC(=O)Nc2ccc3c(c2)OCO3)c(Cl)c1, which cell count reduction is on record?
A: -38.8%

Q: Which cell count reduction does the source give for CCOc1ccc(NC(=O)Nc2cc(C)ccc2OC)cc1 here?
A: -41.8%

Q: For COc1ccc(S(=O)(=O)Nc2ccc3c(c2)OCO3)cc1Cl, which cell count reduction is on record?
A: 81.3% (active)

Q: For Cc1ccc(NC(=S)N/N=C2/CCCc3c(C)cc(C)cc32)cc1, which cell count reduction is on record?
A: -6.1%

Q: Which cell count reduction does the source give for N#Cc1c(C(F)(F)F)cc(-c2ccccc2)nc1SCC(=O)N1CCOCC1 here?
A: 11.3%

Q: For Cc1ccccc1CSCCNC(=O)c1ccc(Cl)c(S(=O)(=O)N2CCOCC2)c1, which cell count reduction is on record?
A: -18.7%

Q: Which cell count reduction does the source give for Cc1ccc(Nc2nnc(SCc3ccccc3)s2)cc1 here?
A: 22.5%

Q: Which cell count reduction does the source give for Cc1cc(-c2ccccc2)n2nc(C)c(-c3ccccc3)c2n1 here?
A: -18.8%

Q: With O=[N+]([O-])c1ccc(Oc2ccc(F)cc2Br)c2ccncc12 as the molecule, how does the cell count reduction read?
A: 5.4%

Q: Which cell count reduction does the source give for CC(=O)C1=C(C)NC(=O)NC1c1cc(Br)ccc1OCC#N (stereo unspecified) here?
A: -86.7%

Q: For CC(C)C(C)NC(=O)COc1ncnc2ccccc12 (stereo unspecified), which cell count reduction is on record?
A: -6.1%

Q: For CCOC(=O)C(C)n1cnc2sc(C)c(C)c2c1=O (stereo unspecified), which cell count reduction is on record?
A: -9.7%

Q: Which cell count reduction does the source give for Cc1cc(=O)n2nc(N3CCCC(C(=O)N4CCN(C)CC4)C3)sc2n1 (stereo unspecified) here?
A: 85.7% (active)

Q: For CCOC(=O)COc1ccc(Cl)cc1C1NC(=O)NC(C)=C1C(C)=O (stereo unspecified), which cell count reduction is on record?
A: 87.6% (active)

Q: With O=C(Cc1ccc(S(=O)(=O)N2CCOCC2)s1)NCCC(c1ccccc1)c1ccccc1 as the molecule, how does the cell count reduction read?
A: 2.4%

Q: With CCOc1ccccc1NC(=O)C1CCCN(C(=O)Nc2ccccc2)C1 (stereo unspecified) as the molecule, how does the cell count reduction read?
A: -30.5%

Q: With CC(=O)c1cnn(-c2cc(Oc3ccc(F)cc3)ncn2)c1C as the molecule, how does the cell count reduction read?
A: -1.7%

Q: For CCCC(=O)C1=C(N(C)c2ccccc2)CC(C)(C)C(C(=O)OC)C1=O (stereo unspecified), which cell count reduction is on record?
A: 87.1% (active)

Q: With CC/C(O)=N\S(=O)(=O)c1ccc(N=NN(C)C)cc1 as the molecule, how does the cell count reduction read?
A: -5.3%

Q: For Clc1ccc(CSc2nnc(/C=C/c3ccccc3)o2)c(Cl)c1, which cell count reduction is on record?
A: -46.7%

Q: Which cell count reduction does the source give for CCOc1ccccc1C1NC(=O)NC(C)=C1C(=O)OCc1ccco1 (stereo unspecified) here?
A: 4.9%

Q: With O=C(NNC(=O)c1cccnc1)Nc1ccccc1 as the molecule, how does the cell count reduction read?
A: 19.6%

Q: With CC(Sc1nncn1C)C(=O)Nc1ccccc1-c1ccccc1 (stereo unspecified) as the molecule, how does the cell count reduction read?
A: 35.5%

Q: Which cell count reduction does the source give for O=C(NCc1ccc(Cl)cc1)c1cc(=O)nc2sc(-c3ccccc3)nn12 here?
A: -3.6%

Q: Which cell count reduction does the source give for CC(C)(C)c1nc2ccccc2c(=O)n1N1C(=O)c2ccccc2C1=O here?
A: -11.3%

Q: Which cell count reduction does the source give for COc1c(Cl)cc(C(=O)Nc2ccc(Cl)cn2)cc1Cl here?
A: -4.5%

Q: Which cell count reduction does the source give for COCC(C)NC(=O)c1ccc(-n2nc(C(F)(F)F)cc2-c2cccs2)cc1 (stereo unspecified) here?
A: -9.2%

Q: Which cell count reduction does the source give for O=c1[nH][nH]c(C(F)(F)F)c1C=NCc1ccccc1Cl here?
A: 86.3% (active)

Q: Which cell count reduction does the source give for COc1ccc(C(C#N)Nc2ccc(C)cc2)cc1 (stereo unspecified) here?
A: -28.6%

Q: With Cc1nc(SCC(=O)c2ccccc2)c([N+](=O)[O-])[nH]1 as the molecule, how does the cell count reduction read?
A: -10.8%

Q: For CCc1c(O)nc(SCC(=O)Nc2ccccc2)n(C(C)CC)c1=O (stereo unspecified), which cell count reduction is on record?
A: -2.8%

Q: With COC(=O)CNC(=O)c1ccccc1[N+](=O)[O-] as the molecule, how does the cell count reduction read?
A: 22.7%

Q: With COc1cc(C)nc(N2CCCC(C(=O)NCC(C)C)C2)n1 (stereo unspecified) as the molecule, how does the cell count reduction read?
A: -46.9%
